Reference: PubChem BioAssay (NCI)
This is part of a sample that, as a whole, favours compounds with a hit. Of some 83,000 tested, about 20% had one in any assay.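 Values shown are percent growth following 48 h exposure of cells in 96-well plates to a single concentration of compound; below 10 was considered active.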 Unmarked numbers belong to inactive results. Calls of active or inactive are those of the source.

Columns and labels:
Test in all cases: NCI-60 one-dose screen, 48 h (100 = growth as untreated, 0 = no growth, -100 = all killed)
[1] = tested on: DU-145 prostate; details: 10 µM unless noted
[2] = tested on: K-562 leukemia; details: 10 µM unless noted
[3] = tested on: MALME-3M melanoma; details: 10 µM unless noted
[4] = tested on: MDA-MB-231 breast; details: 10 µM unless noted
[5] = tested on: RXF 393 renal; details: 10 µM unless noted
[6] = tested on: SF-268 CNS; details: 10 µM unless noted
[7] = tested on: SF-295 CNS; details: 10 µM unless noted
[8] = tested on: SF-539 CNS; details: 10 µM unless noted
[9] = tested on: UACC-257 melanoma; details: 10 µM
[10] = tested on: M14 melanoma; details: 10 µM unless noted
[11] = tested on: HCT-15 colon; details: 10 µM unless noted
[12] = tested on: HT29 colon; details: 10 µM unless noted
[13] = tested on: SNB-75 CNS; details: 10 µM unless noted
[14] = tested on: SNB-19 CNS; details: 10 µM unless noted
[15] = tested on: U251 CNS; details: 10 µM unless noted
[16] = tested on: SK-MEL-5 melanoma; details: 10 µM unless noted
[17] = tested on: UACC-62 melanoma; details: 10 µM unless noted
[18] = tested on: LOX IMVI melanoma; details: 10 µM unless noted
[19] = tested on: SK-MEL-28 melanoma; details: 10 µM unless noted
[20] = tested on: PC-3 prostate; details: 10 µM unless noted

Row | Structure (SMILES) | growth [1] | growth [2] | growth [3] | growth [4] | growth [5] | growth [6] | growth [7] | growth [8] | growth [9] | growth [10] | growth [11] | growth [12] | growth [13] | growth [14] | growth [15] | growth [16] | growth [17] | growth [18] | growth [19] | growth [20]
1 | CN1CCN(Cc2ccc(NC(=O)c3cncc(C#Cc4cnc5ccc(NC6CCOCC6)nn45)c3)cc2C(F)(F)F)CC1 | -95.2% (active) | -12.8% (active) | -86.5% (active) | -71.9% (active) | -93.8% (active) | -47.5% (active) | -85.2% (active) | -92.1% (active) | -13.9% (active) | -97.2% (active) | -48.4% (active) | 0.122% (active) | -56.8% (active) | -7.17% (active) | -96.7% (active) | -97.7% (active) | -61.8% (active) | -83.8% (active) | -74.6% (active) | 
2 | O=C(/C=C1\C=CN(CCCCCCF)c2ccccc21)n1ccc2ccccc21 | 109% | 91.2% | 91.6% | 84.4% | 121% | 99.7% | 94.6% | 99.3% | 103% | 92% | 101% | 98.3% |  | 97.1% | 98.9% | 94.4% | 76% | 101% | 106% | 84.7%
3 | NNC(=O)c1sc2nc(-c3cnccn3)cc(-c3cccs3)c2c1N | 104% | 95.5% | 95.6% | 79% | 102% | 93.5% | 104% | 94.9% | 115% | 105% | 89.9% | 106% |  | 88.2% | 90% | 97.2% | 93.7% | 83.2% | 101% | 90.1%
4 | O=C(CCCCCCN1CC(=O)N2[C@@H](c3ccccc3)c3[nH]c4ccccc4c3C[C@H]2C1=O)NO | 58.3% | 26.3% | 21.8% | 70.1% | 76.6% | 82.1% | 57.4% | 62.5% | 45.7% | 49.9% | 91.4% | 41.9% |  | 67.1% | 51.7% | 41.7% | 18.8% | 30.8% | 47% | 59.6%
5 | CCOC(=O)C1=C(C)Nc2nnc(Nc3ccccc3)n2C1c1ccccc1 (stereo not drawn) | 81.6% | 57% | 75.3% | 65.7% | 80% | 81.9% | 96.6% | -3.55% (active) | 97% | 100% | 58.1% | 79.4% | 70.5% | 81.6% | 45.4% | 89.9% | 75.3% | 59.2% | 89.9% | 
6 | Nc1c(C(=O)c2ccccc2)sc2nc(-c3cnccn3)cc(-c3cccs3)c12 | 106% | 99.4% | 104% | 92.7% | 108% | 97.8% | 105% | 95.2% | 103% | 97.4% | 106% | 107% |  | 96.5% | 104% | 103% | 87.1% | 101% | 106% | 100%
7 | CCCCCCCCNC(=O)c1ccc(Cn2c(CCCC)nc3c(N)nc4ccccc4c32)cc1 | 27.7% | -59.9% (active) | -82.9% (active) | -71.6% (active) | 23.3% | 53.7% | -80.8% (active) | -87.1% (active) | -70.3% (active) | -80.4% (active) | -55.8% (active) | -23% (active) |  | 14.9% | -59% (active) | -96.8% (active) | 23.4% | -86.3% (active) | -94% (active) | 41.5%
